Screening results (PubChem BioAssay)
Rows were chosen to be rich in hits. Some 0.5% of all compounds tested hit in one or more screens of this group.
CatB mixtures – human cathepsin B inhibition by mixtures | Purified cathepsin B, AMC dipeptide fluorescence, compound mixtures | inhibition, %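 (ten-compound pools at 5 µM per compound and 50 µM total)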 | 62,000 tested, 0.06% active | AID 488; in the data active = inhibition above about 22%, passing the limit was not always enough;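 also: 0% = enzyme without compound and 100% = no enzyme blank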
CatS block – blocks human cathepsin S protease activity | P25774 | recombinant cathepsin S, AMC dipeptide fluorescence, pooled mixtures | inhibition, %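 (tested at 5 µM per compound within 10-compound mixtures)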 | 62,000 tested, 0.06% active; in the data active = inhibition above about 32%, passing the limit was not always enough;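 also: 0% = enzyme without compound and 100% = blank without enzyme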
MKP-1 inh – blocks human MKP-1 phosphatase activity. inhibition, %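 (compounds tested at a single concentration somewhere between 10 and 100 µM)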. 65,000 tested, 0.15% active. recombinant MKP-1, OMFP hydrolysis fluorescence. AID 374;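 active = inhibition above about 50%, limit read from the data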;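 also: 0% = DMSO max control wells and 100% = wells with enzyme stopped by NaOH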
CatB block – inhibitors of human cathepsin B; P07858; purified cathepsin B, fluorogenic substrate, fluorescence; inhibition, %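 (tested at 10 µM)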; 63,000 tested, 0.1% active; in the data active = inhibition above about 21%;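 also: 0% = enzyme with no compound and 100% = no enzyme blank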
CatL block – blocks human cathepsin L protease activity; purified cathepsin L, fluorogenic substrate, fluorescence; inhibition, %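 (tested at 10 µM)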; 58,000 tested, 0.17% active; in the data active = inhibition above about 45%;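 also: 0% = enzyme with no compound and 100% = no enzyme blank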
Target sequence (P07711 114-288 limits assumed): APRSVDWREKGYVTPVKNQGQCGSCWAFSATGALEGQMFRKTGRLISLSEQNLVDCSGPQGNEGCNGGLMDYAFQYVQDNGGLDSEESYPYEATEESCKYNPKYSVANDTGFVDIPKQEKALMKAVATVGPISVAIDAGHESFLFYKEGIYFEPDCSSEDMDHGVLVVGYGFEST
Target sequence (P07711 292-333 limits assumed): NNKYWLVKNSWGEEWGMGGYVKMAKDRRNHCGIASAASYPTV
Cdc25B inh – human M-phase inducer phosphatase 2 inhibition; P30305; recombinant Cdc25B, OMFP fluorescence Ex485/Em525; inhibition, %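 (compounds tested at 10 µM final in the well)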; 65,000 tested, 0.1% active; in the data active = inhibition above about 50%
Redox cycler – generates H2O2 by redox cycling in DTT; shares compounds with MKP-1 inh; Redox cycling H2O2 generation, phenol red/HRP; EC50, µM; 60 tested, under 10 active; AID 672; call rule not given here
* hit, by the source's call; nt = no result shown.

SMILES	CatB mixtures	CatS block	MKP-1 inh	CatB block	CatL block	Cdc25B inh	Redox cycler
COc1cc(/C=C(/C#N)c2ccc(F)cc2)ccc1OCc1ccc(C(=O)O)o1	-2	0	62*	0	6	-3	>50
O=S(=O)(NCCc1csc(-c2cccnc2)n1)c1ccc(Cl)s1	4	-1	-3	-3	6	-11	nt
O=C1C=C(NCc2ccc(Cl)c(Cl)c2)CC1	0	-3	70*	7	-3	-3	>50
CC(C)(C)N1C(=O)Cc2c1nc(N)c1c(N)nc(N3CCCCC3CO)c(C#N)c21 (stereo not drawn)	24	26	53*	3	-9	0	>50
O=S(=O)(c1cnc[nH]1)N1CCc2ccccc21	0	-3	2	1	12	-13	nt
Fc1cccc(Cl)c1CSc1nnc(COc2cccc3cccnc23)o1	0	10	-6	2	12	2	nt
CNC(=O)c1cc2c(=O)n3cccc(C)c3nc2n1C	4	6	7	5	-31	0	nt
CC1=C(/C=C/C(C)=C/C=C/C(C)=C/C(=O)O)C(C)(C)CCC1	3	2	56*	3	11	-16	>50
O=C(CN1C(=O)C2CC=CCC2C1=O)NC1=NCCS1 (stereo not drawn)	-1	10	8	-4	nt	-3	nt
CCCCn1c(SCC(=O)c2ccc(OC)cc2OC)nc2cc(S(N)(=O)=O)ccc21	4	-8	54*	0	1	28	>50
Cc1nc2c(C(=O)NCc3ccc4c(c3)OCO4)c[nH]n2c(=O)c1Cl	0	-4	38	0	nt	-8	nt
CC(C)Cn1c(N)c(C(=O)COC(=O)c2cc(-c3ccco3)nc3ccccc23)c(=O)n(C)c1=O	2	8	51*	4	-10	41	>50
CCOc1ccc(-c2cc3nc(C4CCN(C(=O)OC(C)(C)C)CC4)c(C(=O)O)cn3n2)cc1	-1	12	64*	3	10	-3	>50
Cc1nc2c(C(=O)NCCC3=CCCCC3)c[nH]n2c(=O)c1Cl	2	-1	54*	1	nt	-1	>50
Cc1ccc2nc3c(cc(C(N)=S)c(=N)n3CCCOC(C)C)c(=O)n2c1	1	7	-11	2	-29	3	nt
